Assay results as given in PubChem BioAssay (NCATS).
Records with an inconclusive call do not appear. The source made the active and inactive calls. The call rests on the fitted dose curve; in most records, active means well fitted curve in the direction sought with a large enough effect; inconclusive means small, poorly fitted or top-dose-only effect, or another doubt; inactive means no such curve, though single readings can be large; an effect the other way counts as inactive or inconclusive.

Key:
[1] = biological target: N-terminal Xaa-Pro-Lys N-methyltransferase 1 (Homo sapiens) (UniProt Q9BV86); assay: qHTS Assay for Inhibitors of N-terminal methyltransferase 1 (NTMT1): LOPAC validation of the NTMT1 SAHH-coupled ThioGlo3 Assay (AID 1347143); further: potency means the concentration at half of the fitted maximal effect; nearly all actives have a fitted effect of over 70% in size
Sequence of N-terminal Xaa-Pro-Lys N-methyltransferase 1 (Homo sapiens) (Q9BV86 whole entry, looked up): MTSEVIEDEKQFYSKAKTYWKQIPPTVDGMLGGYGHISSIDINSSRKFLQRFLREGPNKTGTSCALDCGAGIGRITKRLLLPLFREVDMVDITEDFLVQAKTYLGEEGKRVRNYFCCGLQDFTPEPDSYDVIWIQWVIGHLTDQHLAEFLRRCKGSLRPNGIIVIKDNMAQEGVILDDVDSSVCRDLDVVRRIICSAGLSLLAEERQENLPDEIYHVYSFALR
Summary of the method: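 Fluorescence read-out (excitation 340nm, emission 450nm) of SAH-derived thiol, measured via SAHH coupling and ThioGlo3, taken immediately and after a 30 min room-temperature reaction, then normalized to the background read. Enzyme: NTMT1 at 125nM; cofactor SAM 100uM in the added reagent.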

[2] = tested on: Zika virus NS2B-NS3 protease (unlinked); assay: Optimization of GU AMC qHTS for Zika virus inhibitors: Unlinked NS2B-NS3 protease assay (AID 1347151); further: potency means the concentration at half of the fitted maximal effect; nearly all actives have a fitted effect of over 80% in size
Summary of the method: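 In this qHTS, compounds acted on 25 nM unlinked Zika NS2B–NS3 in pH 8.0 Tris/Tween buffer. Cleavage of an AMC peptide ran 15 min at room temperature, to about 20% conversion.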

[3] = Confirmatory screen GU Rhodamine qHTS for Zika virus inhibitors qHTS (AID 1347157); further: potency means the concentration at half of the fitted maximal effect; nearly all actives have a fitted effect of over 70% in size
Summary of the method: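 Percent inhibition derives from the 15-min fluorescence change (ex 480, em 540 nm), normalized to no-enzyme and no-inhibitor wells. Reactions contained 25 nM NS2B-NS3 complex and 1.5 microM substrate in 10 mM Tris-HCl pH 8.0.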

[4] = ZIKV-mCherry secondary qHTS for Zika virus inhibitors (AID 1347158); further: potency means the concentration at half of the fitted maximal effect
Summary of the method: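 Vero cells, 5,000/well, plated overnight at 37 °C, then compound added and infected with recombinant ZIKV-mCherry at MOI 1 for 48-72 h. PFA-fixed, Hoechst nuclear stain, high-content imaging; cells with mCherry intensity above 450 RFU scored infected, reported as percent infection.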

[5] = Confirmatory screen NINDS Rhodamine qHTS for Zika virus inhibitors (AID 1347161); further: potency means the concentration at half of the fitted maximal effect; nearly all actives have a fitted effect of over 60% in size
Summary of the method: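 Kinetic fluorescence (Ex 480 nm, Em 540 nm) over 15 min with 1.5 microM Rhodamine110 peptide and 25 nM linked protease.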

[6] = tested on: Zika virus NS2B-NS3 protease (linked); assay: 384 well plate NINDS AMC confirmatory qHTS for Zika virus inhibitors (AID 1347163); further: potency means the concentration at half of the fitted maximal effect; nearly all actives have a fitted effect of over 50% in size
Summary of the method: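 Linked protease 5/30/60 nM final; cpds up to 1 mM final, ~15 min preinc. Substrate Ac-VKTGKR-AMC 30 microM final. RT, dark, 25 min; FI ex 355/em 460; normalized to no-enzyme/no-inhibitor ctrls.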

[7] = tested on: Zika virus NS2B-NS3 protease (linked construct); assay: 384 well plate NINDS Rhodamine confirmatory qHTS for Zika virus inhibitors (AID 1347164); further: top concentration of the series differs between compounds; nearly all actives have a fitted effect of over 65% in size
Summary of the method: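 Cleavage of Ac-LKRR-Rhodamine 110 (10 microM final) by linked protease (final 5, 30 or 60 nM) was followed as fluorescence at 485/538 nm after 25 min, room temperature, dark. Compounds preincubated ~15 min.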

[8] = biological target: Lysine-specific demethylase 5B (Homo sapiens) (UniProt Q9UGL1); assay: Optimization screen for KDM5B Histone Demethylases FDH coupled qHTS against the LOPAC library (AID 1347166)
Sequence of Lysine-specific demethylase 5B (Homo sapiens) (Q9UGL1 whole entry, looked up): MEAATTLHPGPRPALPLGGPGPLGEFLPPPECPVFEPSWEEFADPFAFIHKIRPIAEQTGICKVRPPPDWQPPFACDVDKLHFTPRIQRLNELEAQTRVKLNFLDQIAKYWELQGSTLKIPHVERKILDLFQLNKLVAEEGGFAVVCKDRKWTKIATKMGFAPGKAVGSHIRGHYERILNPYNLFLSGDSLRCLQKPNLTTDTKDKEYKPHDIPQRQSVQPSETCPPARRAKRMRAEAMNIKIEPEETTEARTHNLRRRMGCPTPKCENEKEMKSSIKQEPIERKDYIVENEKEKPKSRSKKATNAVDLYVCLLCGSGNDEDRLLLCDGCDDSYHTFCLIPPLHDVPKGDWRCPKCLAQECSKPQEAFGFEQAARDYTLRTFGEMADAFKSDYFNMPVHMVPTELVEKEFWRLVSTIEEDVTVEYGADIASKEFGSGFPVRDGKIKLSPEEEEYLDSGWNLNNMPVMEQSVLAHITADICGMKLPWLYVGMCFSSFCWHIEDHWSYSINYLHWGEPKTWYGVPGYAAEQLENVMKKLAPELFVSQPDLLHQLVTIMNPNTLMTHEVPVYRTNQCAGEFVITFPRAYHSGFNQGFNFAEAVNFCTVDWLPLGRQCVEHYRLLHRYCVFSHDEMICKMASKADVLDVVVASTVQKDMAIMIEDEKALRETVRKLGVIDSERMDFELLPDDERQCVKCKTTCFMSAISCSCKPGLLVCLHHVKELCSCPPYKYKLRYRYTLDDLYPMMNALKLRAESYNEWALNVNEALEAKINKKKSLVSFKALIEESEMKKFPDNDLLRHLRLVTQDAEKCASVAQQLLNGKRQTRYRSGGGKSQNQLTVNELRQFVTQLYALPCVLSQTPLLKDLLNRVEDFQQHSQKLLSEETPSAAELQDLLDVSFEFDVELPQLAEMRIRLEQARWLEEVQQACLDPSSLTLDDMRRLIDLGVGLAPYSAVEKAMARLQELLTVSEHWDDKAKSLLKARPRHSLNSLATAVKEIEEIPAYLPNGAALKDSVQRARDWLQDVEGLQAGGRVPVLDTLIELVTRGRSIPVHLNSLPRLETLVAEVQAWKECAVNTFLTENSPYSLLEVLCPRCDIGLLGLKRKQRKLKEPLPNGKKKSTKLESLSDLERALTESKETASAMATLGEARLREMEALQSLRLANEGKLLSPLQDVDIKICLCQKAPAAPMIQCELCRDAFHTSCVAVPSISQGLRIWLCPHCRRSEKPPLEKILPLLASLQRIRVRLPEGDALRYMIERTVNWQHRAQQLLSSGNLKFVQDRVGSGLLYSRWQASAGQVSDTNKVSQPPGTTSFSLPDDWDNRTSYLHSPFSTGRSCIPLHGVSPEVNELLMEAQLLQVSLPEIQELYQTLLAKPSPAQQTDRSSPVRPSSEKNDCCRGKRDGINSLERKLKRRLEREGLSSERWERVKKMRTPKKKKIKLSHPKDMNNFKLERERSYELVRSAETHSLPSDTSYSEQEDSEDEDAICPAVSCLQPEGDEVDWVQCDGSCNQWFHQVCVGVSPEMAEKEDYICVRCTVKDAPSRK
Summary of the method: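 KDM5BDeltaAP (200nM final) preincubated 10 min with compound, then 12.5uM H3K4Me3, 25uM a-ketoglutarate, ascorbate, Fe(II), NAD+ and FDH added; 50mM HEPES pH 7.5, 0.01% Tween-20. NADH fluorescence (340/450 nm) change over 30 min, room temperature.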

[9] = Tertiary RLuc qRT-PCR qHTS assay for Zika virus inhibitors (AID 1347169); further: top concentration of the series differs between compounds; nearly all actives have a fitted effect of over 55% in size
Summary of the method: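 Inhibition of ZIKV-RLuc replication in Vero cells, read as Renilla luminescence 1-1.5 hrs after live-cell substrate addition, following 48-72 hrs infection at MOI 1-2 in presence of compound.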

[10] = qHTS to identify inhibitors of the type 1 interferon - major histocompatibility complex class I in skeletal muscle: primary screen against the NCATS LOPAC collection (AID 1347405);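 further: lytic HiBiT luminescence reporting HLA-B protein level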
Summary of the method: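 Immortalized human C25cl48 myoblasts with HiBiT knocked into endogenous HLA-B*08:01 were stimulated with 4.0 ng/ml IFN-beta and given compounds in a 7-point, 1:4.3 titration from 46 uM final; after 24 hrs, lytic HiBiT luminescence was read.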

[11] = qHTS for inhibitors of adenylyl cyclases using a fission yeast platform: a pilot screen against the NCATS LOPAC library (AID 1347410)
Summary of the method: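 Inhibition of GNAS-stimulated AC9 activity in S. pombe was inferred from derepression of a PKA-repressed fbp1-GFP reporter, measured as cytometric fluorescence after 18 h at 30C with compounds at up to 57 µM.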

[12] = Validation qHTS assay for inhibitors of Activation Induced Cytidine Deaminase (AID): UDG Counterscreen signal (AID 1347427)
Summary of the method: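 Counterscreen read of UDG activity (2 U/mL, 4/3x) in the FRET deamination format with AID (1 uM, 4/3x), DJC20/DJC23 substrates (250 nM, 4x), 4 h at room temperature. NaOH stop, fluorescence at 560 ex/665 em.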

[13] = biological target: Single-stranded DNA cytosine deaminase (Homo sapiens) (UniProt Q9GZX7); assay: Validation qHTS assay for inhibitors of Activation Induced Cytidine Deaminase (AID): AID signal (AID 1347429); further: potency means the concentration at half of the fitted maximal effect
Sequence of Single-stranded DNA cytosine deaminase (Homo sapiens) (Q9GZX7 whole entry, looked up): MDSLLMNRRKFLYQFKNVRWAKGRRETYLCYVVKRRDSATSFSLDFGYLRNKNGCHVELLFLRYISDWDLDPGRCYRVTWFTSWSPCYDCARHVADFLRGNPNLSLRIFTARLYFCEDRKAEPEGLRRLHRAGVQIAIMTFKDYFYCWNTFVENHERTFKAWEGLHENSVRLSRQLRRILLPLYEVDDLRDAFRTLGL
Summary of the method: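 AID and UDG were combined and compounds added at final up to 114 uM, then DJC20/DJC23 FRET substrate was added for 4 hr at room temperature. NaOH was then added for 30 min before fluorescence was read at 540/590 nm.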

[14] = Primary qHTS for small molecule stabilizers of the endoplasmic reticulum resident proteome: Secreted ER Calcium Modulated Protein (SERCaMP) assay (AID 1508630)
Summary of the method: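 GLuc-SERCaMP-expressing SH-SY5Y cells, pretreated 16 h with compound, are challenged with thapsigargin to empty ER calcium stores; after 4 h, coelenterazine is added directly to the medium and luminescence is imaged.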

Papain (Carica papaya) = Papain (Carica papaya) (UniProt P00784); assay: Primary qHTS assay for inhibitors of the protease papain (AID 1645873);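 further: papain turnover of Z-FR-AMC read as the AMC fluorescence gain over 10 min; potency means the concentration at half of the fitted maximal effect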
Sequence of Papain (Carica papaya) (P00784 whole entry, looked up): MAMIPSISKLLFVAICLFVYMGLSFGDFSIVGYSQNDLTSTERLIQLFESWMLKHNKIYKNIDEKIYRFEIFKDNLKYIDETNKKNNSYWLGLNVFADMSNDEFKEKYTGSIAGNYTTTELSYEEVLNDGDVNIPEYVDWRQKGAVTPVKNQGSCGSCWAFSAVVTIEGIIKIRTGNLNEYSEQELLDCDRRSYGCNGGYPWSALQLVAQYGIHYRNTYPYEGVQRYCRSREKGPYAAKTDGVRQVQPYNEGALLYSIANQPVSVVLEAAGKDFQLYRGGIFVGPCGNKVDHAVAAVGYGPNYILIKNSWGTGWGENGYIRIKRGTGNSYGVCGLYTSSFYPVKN

[15] = biological target: Rap guanine nucleotide exchange factor 3 (Homo sapiens) (UniProt O95398); assay: Confirmatory qHTS for antagonist of cAMP-regulated guanine nucleotide exchange factor 3 (EPAC1) (AID 1645880); further: potency means the concentration at half of the fitted maximal effect; nearly all actives have a fitted effect of over 55% in size
Sequence of Rap guanine nucleotide exchange factor 3 (Homo sapiens) (O95398 whole entry, looked up): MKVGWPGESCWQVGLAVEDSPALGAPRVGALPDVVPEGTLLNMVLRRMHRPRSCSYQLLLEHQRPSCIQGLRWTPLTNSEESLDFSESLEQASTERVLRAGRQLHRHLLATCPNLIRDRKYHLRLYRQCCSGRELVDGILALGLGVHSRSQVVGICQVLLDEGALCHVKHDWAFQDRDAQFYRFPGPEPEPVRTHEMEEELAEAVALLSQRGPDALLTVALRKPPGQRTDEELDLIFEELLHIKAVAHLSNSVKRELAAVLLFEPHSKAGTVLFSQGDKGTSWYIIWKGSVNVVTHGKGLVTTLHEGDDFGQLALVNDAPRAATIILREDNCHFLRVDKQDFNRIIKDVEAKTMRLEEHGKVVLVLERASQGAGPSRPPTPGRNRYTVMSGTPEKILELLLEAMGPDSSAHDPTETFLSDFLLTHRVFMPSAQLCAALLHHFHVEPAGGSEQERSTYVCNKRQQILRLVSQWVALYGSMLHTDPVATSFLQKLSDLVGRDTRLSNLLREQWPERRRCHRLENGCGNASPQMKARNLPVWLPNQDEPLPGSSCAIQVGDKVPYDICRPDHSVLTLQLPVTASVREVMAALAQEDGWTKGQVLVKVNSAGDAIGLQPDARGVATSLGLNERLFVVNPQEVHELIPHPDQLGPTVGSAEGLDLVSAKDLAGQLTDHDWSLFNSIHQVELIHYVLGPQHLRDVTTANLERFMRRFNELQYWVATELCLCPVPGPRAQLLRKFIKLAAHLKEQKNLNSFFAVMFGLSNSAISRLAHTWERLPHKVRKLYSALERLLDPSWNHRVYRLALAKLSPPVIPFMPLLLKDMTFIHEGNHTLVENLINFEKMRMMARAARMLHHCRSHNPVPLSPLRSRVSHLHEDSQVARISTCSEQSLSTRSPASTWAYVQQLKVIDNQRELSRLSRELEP
Summary of the method: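 Nucleotide exchange uses 100 nM EPAC1, 250 nM RAP1B-BODIPY-GDP and 50 uM GDP, with compounds in a concentration-titration series. After 5 min at room temperature, fluorescence (480 nm ex/540 nm em) is read every 5 min for 30 min. Data are normalized to control ATA and DMSO.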

[16] = biological target: Rap guanine nucleotide exchange factor 3 (Homo sapiens) (UniProt O95398); assay: Confirmatory qHTS for agonist of cAMP-regulated guanine nucleotide exchange factor 3 (EPAC1) (AID 1645881);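 further: EPAC1 catalysed release of BODIPY-GDP from Rap1B seen as fluorescence loss; nearly all actives have a fitted effect of over 75% in size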
[17] = biological target: Rap guanine nucleotide exchange factor 4 (Homo sapiens) (UniProt Q8WZA2); assay: Confirmatory qHTS for agonist of cAMP-regulated guanine nucleotide exchange factor 4 (EPAC2) (AID 1645884);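 further: nucleotide exchange releases bodipy-GDP from Rap1 and this lowers its fluorescence; nearly all actives have a fitted effect of over 65% in size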
Sequence of Rap guanine nucleotide exchange factor 4 (Homo sapiens) (Q8WZA2 whole entry, looked up): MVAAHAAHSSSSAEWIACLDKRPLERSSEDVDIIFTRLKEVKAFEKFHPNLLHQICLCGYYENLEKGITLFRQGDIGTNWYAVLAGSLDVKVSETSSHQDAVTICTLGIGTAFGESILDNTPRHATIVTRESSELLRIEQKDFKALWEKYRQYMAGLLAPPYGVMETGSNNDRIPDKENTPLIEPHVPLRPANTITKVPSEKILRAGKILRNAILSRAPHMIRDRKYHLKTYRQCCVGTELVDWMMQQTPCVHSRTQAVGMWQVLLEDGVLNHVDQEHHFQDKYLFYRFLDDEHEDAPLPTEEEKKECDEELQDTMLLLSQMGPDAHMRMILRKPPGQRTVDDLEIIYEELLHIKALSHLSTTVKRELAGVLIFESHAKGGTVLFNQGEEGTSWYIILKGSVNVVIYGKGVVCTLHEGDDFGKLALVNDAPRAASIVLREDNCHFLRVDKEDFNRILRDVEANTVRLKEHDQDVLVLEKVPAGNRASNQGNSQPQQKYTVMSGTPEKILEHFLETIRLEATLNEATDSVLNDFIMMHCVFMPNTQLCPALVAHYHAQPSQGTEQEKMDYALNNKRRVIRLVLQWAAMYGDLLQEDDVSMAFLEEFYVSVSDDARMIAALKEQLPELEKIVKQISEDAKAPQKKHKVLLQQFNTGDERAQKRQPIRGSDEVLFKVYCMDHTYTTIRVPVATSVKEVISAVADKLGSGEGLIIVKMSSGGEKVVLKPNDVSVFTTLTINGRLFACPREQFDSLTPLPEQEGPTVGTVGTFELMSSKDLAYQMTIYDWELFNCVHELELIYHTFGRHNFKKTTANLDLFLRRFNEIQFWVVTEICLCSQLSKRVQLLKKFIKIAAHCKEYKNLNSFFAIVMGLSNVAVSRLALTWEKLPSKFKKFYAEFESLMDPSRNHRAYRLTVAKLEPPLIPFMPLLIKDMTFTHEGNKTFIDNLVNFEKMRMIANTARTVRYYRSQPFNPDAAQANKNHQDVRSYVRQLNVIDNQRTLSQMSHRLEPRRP

[18] = biological target: Rap guanine nucleotide exchange factor 4 (Homo sapiens) (UniProt Q8WZA2); assay: Confirmatory qHTS for antagonist of cAMP-regulated guanine nucleotide exchange factor 4 (EPAC2) (AID 1645885); further: potency means the concentration at half of the fitted maximal effect; nearly all actives have a fitted effect of over 25% in size
[19] = biological target: Metallo-beta-lactamase type 2 (Klebsiella pneumoniae) (UniProt C7C422); assay: qHTS to identify inhibitors of the New Delhi Metallo-beta-lactamase (NDM): assay validation screen against the NCATS LOPAC Collection (AID 1794843); further: potency means the concentration at half of the fitted maximal effect
Sequence of Metallo-beta-lactamase type 2 (Klebsiella pneumoniae) (C7C422 whole entry, looked up): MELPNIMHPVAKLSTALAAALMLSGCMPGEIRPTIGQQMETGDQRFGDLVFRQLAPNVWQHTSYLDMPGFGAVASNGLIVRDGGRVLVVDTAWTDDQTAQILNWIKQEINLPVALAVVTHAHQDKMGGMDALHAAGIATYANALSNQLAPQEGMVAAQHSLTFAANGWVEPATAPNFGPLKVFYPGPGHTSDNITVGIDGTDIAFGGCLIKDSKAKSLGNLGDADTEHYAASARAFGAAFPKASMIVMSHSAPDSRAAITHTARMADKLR
Summary of the method: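 Enzyme 2 nM final, 50 mM HEPES pH 7.0, 1 uM ZnSO4, 0.01% Tween20; cpds in DMSO, preincub w/ enzyme; + nitrocefin (50 uM stock); A485 at plateau; no-enzyme column as blank.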

[20] = biological target: Glutathione peroxidase 1 (Homo sapiens) (UniProt P07203); assay: Primary qHTS Assay for Inhibitors of Recombinant Selenoprotein Glutathione Peroxidase 1 (GPX1) (AID 1845191); further: nearly all actives have a fitted effect of over 65% in size
Sequence of Glutathione peroxidase 1 (Homo sapiens) (P07203 whole entry, looked up): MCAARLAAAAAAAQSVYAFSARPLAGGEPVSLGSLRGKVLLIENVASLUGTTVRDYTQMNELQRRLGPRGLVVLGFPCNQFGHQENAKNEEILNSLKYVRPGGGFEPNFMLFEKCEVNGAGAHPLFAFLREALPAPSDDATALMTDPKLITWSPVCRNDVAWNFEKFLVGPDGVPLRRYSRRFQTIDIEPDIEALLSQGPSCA
Summary of the method: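 Recombinant GPX1 (10 nM final) was preincubated with compound for 30 min at room temperature, then reacted with 1 mM GSH, 0.5 mM CHP, 0.5 mM NADPH and 100 nM glutathione reductase; NADPH fluorescence (340/450 nm) was read at 0 and 15 min.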

Measured: Potency

Nc1c(S(=O)(=O)O)cc(Nc2ccc(Nc3nc(Cl)nc(Nc4ccc(S(=O)(=O)O)cc4)n3)c(S(=O)(=O)O)c2)c2c1C(=O)c1ccccc1C2=O
active: [1] 44.7 µM | [2] 10.6 µM | [3] 2.24 µM | [4] 8.91 µM | [5] 2 µM | [6] 10 µM | [13] 28.2 µM | Papain (Carica papaya) 1.78 µM | [15] 9.93 µM | [18] 22.1 µM | [19] 0.631 µM
inactive: [7] | [8] | [9] | [10] | [11] | [12] | [14] | [16] | [17] | [20]
